Reference: PubChem BioAssay (NCI)
Compounds without any hit were thinned out: in the full panel of roughly 83,000, 20% have a hit.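 Values shown are percent growth following 48 h exposure of cells in 96-well plates to a single concentration of compound; below 10 was considered active.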 Values without a mark were called inactive. Activity calls are given as the source filed them.

Tests used:
Test in all cases: NCI-60 one-dose screen, 48 h (100 = growth as untreated, 0 = no growth, -100 = all killed)
Conditions in all cases: 10 µM unless noted
BT-549 breast = test system: BT-549 breast
MDA-MB-435 melanoma = test system: MDA-MB-435 melanoma
SW-620 colon = test system: SW-620 colon
MCF7 breast = test system: MCF7 breast
HCT-116 colon = test system: HCT-116 colon
HCC-2998 colon = test system: HCC-2998 colon
KM12 colon = test system: KM12 colon

Structure (SMILES) | growth (BT-549 breast) | growth (MDA-MB-435 melanoma) | growth (SW-620 colon) | growth (MCF7 breast) | growth (HCT-116 colon) | growth (HCC-2998 colon) | growth (KM12 colon)
O=Nc1ccc(O)c(=O)cc1 | 32.5% | 32% | -43% (active) | 20.9% | 2.12% (active) | 97.8% | 
S=c1[nH]nc2sc3ccccc3n12 | 116% | 118% | 105% | 98.4% | 102% | 109% | 115%
O=C(C(=O)N1CCCCC1)c1ccc(OC2OC(CO)C(O)C(O)C2O)cc1 (stereo unspecified) | 116% | 107% | 109% | 94.3% | 109% | 108% | 115%
COc1ccc(-c2c3c(nn2-c2ccc(N)cc2)CCc2cnoc2-3)cc1OC | 81.4% | 94.8% | 97.6% | 94.1% | 84.4% | 98.4% | 82.1%
COC(=O)CCC1=C(C)/C(=C/c2[nH]c(-c3ccc[nH]3)cc2OC)N=C1C | 14.3% | -13.5% (active) | 8.99% (active) | 1.82% (active) | -61.8% (active) | 9.8% (active) | 5.49% (active)
O=C(Nc1ccc(Cl)cc1)c1cc2c(cc1O)[nH]c1ccccc12 | 26.5% | -25.6% (active) | 19.1% | 8.67% (active) | 14.1% | -21.5% (active) | 37.5%
O=C1N(C2CCCCC2)C(=O)N1C1CCCCC1 | 33.6% | 57.4% | 48.5% | 42.9% | 44.2% | 49.3% | 7.4% (active)
COc1cc(/C=C/c2nnc(-c3cc(-c4ccccc4)n[nH]3)o2)cc(OC)c1OC | 112% | 102% | 115% | 92% | 119% | 98.3% | 103%
COc1ccc2c(c1)C(=O)c1c-2c(OCCN(C)C)nc2cc(OC)ccc12 | 56.6% | 18.5% | -45.8% (active) | -50% (active) | -76% (active) | -88.8% (active) | -37.4% (active)
CN(C)c1ccc(/C=C(\C#N)c2nc3ccccc3c(=O)[nH]2)cc1 | 87.9% | 86.7% | 82.6% | 73.5% | 76.9% | 84.8% | 79.9%
CCCCOc1ccc(C(C)(C)c2ccc(OCCCC)cc2)cc1 | 106% | 117% | 112% | 104% | 95.8% | 105% | 120%
O=[P@@]1(c2ccccc2)O[C@H](COCc2ccccc2)[C@@H](OCc2ccccc2)[C@H](OCc2ccccc2)[C@H]1NCc1ccccc1 | 4.37% (active) | 9.72% (active) | 21.6% | 9.59% (active) | 8.21% (active) | 38.8% | 15.3%
Cc1cc(NCCCNc2ccnc3cc(Cl)ccc23)nc(N2CCN(C)CC2)n1 | 95.6% | 46% | 37.3% | 33.1% | 18.5% | 48.9% | 52.6%
CC1=C(C(=O)Nc2ccccc2)C(c2ccc3c(c2)OCCO3)NC(=O)N1 (stereo unspecified) | 95.9% | 102% | 105% | 94.7% | 97.6% | 103% | 100%
O=C(Nc1ccc(Nc2ccncc2)cc1)c1ccc(Nc2ccnc3ccc([N+](=O)[O-])cc23)cc1[N+](=O)[O-] | 38.8% | 63.1% | 96.8% | 50.8% | 54.4% | 104% | 2.06% (active)
CSc1nc2c(c(=O)[nH]1)C(c1ccc(Cl)cc1)C1=C(N2)/C(=C/c2ccc(Cl)cc2)CNC1 (stereo unspecified) | 24.8% | 34.5% | -9.84% (active) | 13% | -69.5% (active) | 17.3% | -24% (active)
O=C(CCc1nnc2sc(-c3ccc(Cl)cc3Cl)nn12)c1nc2ccccc2[nH]1 | -28.2% (active) | -39.7% (active) | -34.3% (active) | -40.7% (active) | -84.7% (active) | -90.3% (active) | -27% (active)
CCCCn1c(Cc2ccc(Cl)cc2)nc2cc(OC)c(OC)cc2c1=O | 38% | 74.1% | 95.6% | 86.5% | 52.5% | 75.8% | 76.1%

Structure (SMILES) | growth (BT-549 breast) | growth (MDA-MB-435 melanoma) | growth (SW-620 colon) | growth (MCF7 breast) | growth (HCT-116 colon) | growth (HCC-2998 colon) | growth (KM12 colon)
O=C1Nc2ccccc2C12Nc1cc(Cl)ccc1S2 (stereo unspecified) | 76.2% | 95.4% | 120% | 59.7% | 84.5% | 110% | 80.4%
O=C(CCc1nnc(Cn2cncn2)o1)c1nc2ccccc2[nH]1 | 112% | 103% | 113% | 91% | 111% | 112% | 114%
CCN(CC)CCCNCCCNc1cc(OC)cc2cccnc12 | 100% | 103% | 38.7% | -46.8% (active) | 86.5% | 83.7% | 78.8%
CCC(O)C(C)(C)C (stereo unspecified) | 108% | 105% | 101% | 113% | 106% | 106% | 113%
COc1ccc(-c2nn(-c3cccc(Cl)c3)cc2C2CC(c3ccccc3)=NN2C(C)=O)cc1 (stereo unspecified) | 74.7% | 88.5% | 73.6% | 68% | 60.9% | 95.4% | 96.4%
Cc1nn(-c2ccc(Cl)cc2)c2nc3c(nc12)c(=O)oc1ccccc13 | 89.8% | 106% | 104% | 99.1% | 105% | 98.2% | 112%
c1ccc(-c2nnc(Nc3nnc(-c4ccccc4)s3)s2)cc1 | 106% | 106% | 98% | 67.6% | 97.9% | 108% | 113%
O=C1Cc2cc(CCN3CCN(CCOCCO)CC3)c(Cl)cc2N1Cc1ccc(-c2ccccc2-c2nn[nH]n2)cc1 | 87.3% | 92.8% | 95.9% | 87.1% | 87.8% | 88.5% | 85.2%
CN(C)CCCN1c2nc3ccccc3cc2Sc2cc3ccccc3nc21 | -100% (active) | -67% (active) | -93.5% (active) | -97.9% (active) | -62.8% (active) | -71.3% (active) | -72.4% (active)
COc1ccc(/C=C/C(=O)Nc2cccnc2Nc2ccc(F)cc2)cc1 | 89.3% | 94.4% | 106% | 88.3% | 91.3% | 106% | 107%
CN(C)c1ccc2c(c1)/C(=N/O)c1ccccc1-2 | 91.7% | -8.86% (active) | 50.3% | 19.9% | 39.4% | 101% | 35.2%
COc1ccc(-c2cncn2-c2ccc(-c3nc4cc(OC)c(OC)c(OC)c4s3)cc2)cc1N | 31.5% | 47.6% | 63.6% | 39.9% | 36.3% | 80.5% | 51.8%
Fc1ccc(-c2nc(Nc3ccc(-c4nc5ccccc5[nH]4)cc3)nc(N3CCOCC3)n2)cc1 | -73.6% (active) | -86.1% (active) | -74.2% (active) | -73.8% (active) | -85.5% (active) | -89.9% (active) | -91.3% (active)
O=C(Nc1cccc(C(F)(F)F)c1)Nc1ccc(OCc2nnc(-c3ccc(Cl)cc3)o2)c(F)c1 | 104% | 83.2% | 71.8% | 53.6% | 37.1% | 72.1% | 49.7%
O=C(CSc1nc2c(n1Nc1ccccc1)-c1ccccc1SC2)Nc1nc(-c2ccc(Cl)cc2)cs1 | 93.9% | 61% | 28.2% | 68.9% | 36.9% | 102% | 48.5%
O=C(Nc1ccc(Cl)cc1)Nc1ccc(Oc2nncc3ccccc23)cc1 | -10.3% (active) | -33.3% (active) | -30.1% (active) | 14.3% | -56.9% (active) | -42.2% (active) | -32.3% (active)
CC(=O)c1nc2ccccc2n1CCn1cc(CC(N)C(=O)O)c2ccccc21 (stereo unspecified) | 105% | 101% | 114% | 75.3% | 106% | 102% | 104%
COc1cc(NC(=O)c2cc3ccccc3cc2O)c(OC)cc1Cl | -24.3% (active) | 3.67% (active) | 17.5% | 2.91% (active) | -21.3% (active) | -40.4% (active) | 5.63% (active)
